Data taken from article PMC5540273 (PLoS ONE, 2017).

What was measured:
Settings in all cases: concentration: 1 μM, replicates: in singlicate; n = 1
ERK5 = test system: T1, ERK5
T1 construct: gene MAPK7

ERK8 = test system: T2, ERK8
T2 construct: gene MAPK15

ERN1 = test system: ERN1
FAK = test system: T3, FAK
T3 construct: gene PTK2

FER = test system: FER
FES = test system: FES
FGFR1 = test system: FGFR1
FGFR2 = test system: FGFR2
FGFR3 = test system: FGFR3
FGFR4 = test system: FGFR4
FGR = test system: FGR
FLT1 = test system: FLT1
FLT3-autoinhibited = test system: FLT3-autoinhibited
FLT3 = test system: FLT3
FLT4 = test system: FLT4
FRK = test system: FRK
FYN = test system: FYN
GAK = test system: GAK
GCN2(Kin.Dom.2,S808G) = test system: T4, GCN2(Kin.Dom.2,S808G)
T4 construct: gene EIF2AK4

GRK1 = test system: GRK1

Measured: %Inh
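Also: KINOMEscan kinase panel screen.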

O=C(NCc1cccs1)c1cc(C(=O)c2c(Cl)cccc2Cl)c[nH]1 [GW823670]
8%: GCN2(Kin.Dom.2,S808G)
7%: FGR
2%: FLT1 | FLT3 | FLT4
91.3%: FAK
1%: FER
0%: ERK5 | ERK8 | ERN1 | FES | FGFR1 | FGFR2 | FGFR3 | FGFR4 | FLT3-autoinhibited | FRK | FYN | GAK | GRK1

O=C(NCCNc1ccnc(Nc2ccc(F)cc2)n1)Nc1ccc2c(c1)OCO2 [GSK1379882]
2%: ERK5 | FGFR3
9%: FLT4
34%: FYN
14%: GAK
30%: ERN1
0%: ERK8 | FAK | FER | FES | FGFR1 | FGFR2 | FGFR4 | FGR | FLT1 | FLT3 | FRK | GCN2(Kin.Dom.2,S808G) | GRK1
12%: FLT3-autoinhibited

Nc1ncnc2c1ncn2-c1ccc(Cl)cc1 [AH2635]
9%: FLT4
26%: FER
12%: FYN
1%: FLT3-autoinhibited
18%: FGR
8%: FGFR3
46%: FLT3
0%: ERK5 | ERK8 | ERN1 | FAK | FES | FGFR1 | FGFR2 | FGFR4 | FRK | GCN2(Kin.Dom.2,S808G) | GRK1
39%: FLT1
7%: GAK

CCC(=O)c1c(-c2ccccc2)c2cc(Cl)ccc2c(=O)n1Cc1cc(S(C)(=O)=O)n(CC(F)F)n1
4%: FGFR2
0%: ERK5 | ERN1 | FAK | FER | FES | FGFR1 | FGFR3 | FGFR4 | FGR | FLT1 | FLT3-autoinhibited | FLT3 | FLT4 | FRK | FYN | GAK | GCN2(Kin.Dom.2,S808G)
6%: ERK8
12%: GRK1

Fc1cccc(CSc2nnc(-c3ccc4c(c3)CCO4)o2)c1
15%: FLT4 | FRK
0%: ERK5 | FAK | FER | FES | FGFR1 | FGFR2 | FGFR3 | FGR | FLT1 | FLT3
14%: ERN1
6%: FGFR4
3%: ERK8 | FYN | GAK
7%: GRK1
23%: FLT3-autoinhibited
4%: GCN2(Kin.Dom.2,S808G)

Nc1ncnc2c1ncn2-c1cccc2ccccc12 [SKF-97184]
9%: ERK8
12%: FGFR1
6%: FGR
0%: ERK5 | ERN1 | FAK | FER | FES | FGFR2 | FGFR3 | FGFR4 | FLT1 | FLT3-autoinhibited | FLT3 | FRK | FYN | GAK | GCN2(Kin.Dom.2,S808G)
10%: FLT4
31%: GRK1

COc1ccc(-c2cc3c(C)nc(N)nc3n([C@H]3CC[C@H](O)CC3)c2=O)cn1
0%: ERK5 | ERK8 | ERN1 | FAK | FER | FES | FGFR1 | FGFR2 | FGFR3 | FGFR4 | FGR | FLT1 | FLT3-autoinhibited | FLT3 | FLT4 | FRK | FYN | GAK | GCN2(Kin.Dom.2,S808G) | GRK1

Cc1ccc(-c2ccc3c(ccc4sc5c(c43)NC[C@@H](C)N=C5N(C)C)n2)cn1
1%: FER | FGR | FLT1
0%: ERN1 | FAK | FES | FGFR1 | FGFR2 | FGFR3 | FGFR4 | FLT3-autoinhibited | FLT3 | FLT4 | FRK | FYN | GAK | GCN2(Kin.Dom.2,S808G) | GRK1
8%: ERK8
2%: ERK5

COc1cc2nccc(Nc3ccc(OCc4ccc(NC(C)=O)cc4)cc3)c2cc1OC.Cl [GW440135]
92.4%: FLT4
73%: FLT3
7%: FRK | GAK
0%: ERK5 | ERN1 | FAK | FGFR4 | FLT3-autoinhibited
25%: ERK8
8%: FES
22%: GRK1
47%: FGFR2
1%: FYN
4%: FER | FGFR1 | GCN2(Kin.Dom.2,S808G)
29%: FGR
26%: FGFR3
83%: FLT1

CCS(=O)c1ccc(-c2coc3ccc(-c4nnc(C)o4)cc23)cc1 (centres unmarked)
5%: FRK | GRK1
7%: FES | FGFR3
11%: FER
16%: ERN1
0%: ERK5 | ERK8 | FAK | FGFR4 | FGR | FLT1 | FLT3-autoinhibited | FLT3 | FLT4 | FYN | GAK | GCN2(Kin.Dom.2,S808G)
10%: FGFR2
9%: FGFR1
